Compound activity: PubChem BioAssay, several laboratories
ADAM17 inh: ADAM17 inhibition, QFRET primary screen. P78536. recombinant ADAM17, EDANS/DABCYL FRET peptide cleavage. inhibition, % at 6.95 µM. 370,000 compounds, 0.83% hits;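 active means inhibition above the mean of compounds lying between control limits plus 3 SD, set per campaign, cut at about 8.5% in these data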;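 further: 0% = DMSO-only wells as the low control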
DSG3 Ab inh: human desmoglein-3 autoantibody binding inhibition | DSG3-coupled beads, scFv-anti-DSG3-GFP binding, flow cytometry; stronger effect = lower value | 310,000 compounds, 0.48% hits | binding (percent of control), % at 10 µM | P32926 | AID 588358;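 active means binding more than 3 SD below its plate's average and above zero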;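 further: hits lower antibody fragment binding to DSG3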
KLK7 zymogen act: activators of human kallikrein-7 zymogen | purified proKLK7, EDANS-DABCYL substrate fluorescence; 100% is mature enzyme control, 0% vehicle | 370,000 compounds, 0.9% hits | activation, % at 7 µM | P49862;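 active means activation above the mean of all tested compounds plus 3 SD, computed per campaign excluding outliers beyond control limits, cut at about 13% in these data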
Target sequence (P49862 whole entry, looked up): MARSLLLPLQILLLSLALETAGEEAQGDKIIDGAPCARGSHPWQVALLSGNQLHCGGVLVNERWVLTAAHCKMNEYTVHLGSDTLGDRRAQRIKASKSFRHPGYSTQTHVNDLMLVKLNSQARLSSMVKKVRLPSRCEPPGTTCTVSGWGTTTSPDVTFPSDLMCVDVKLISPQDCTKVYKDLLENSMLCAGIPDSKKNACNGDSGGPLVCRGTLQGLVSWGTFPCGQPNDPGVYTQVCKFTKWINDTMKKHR
MPTP block: blocks calcium-induced mitochondrial swelling; AID 602449; isolated mouse mitochondria, Ca2+ swelling absorbance, 30 min; inhibition, % at 10 µM; 360,000 compounds, 1.4% hits;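 active means inhibition of 50% or more, scaled per plate between neutral and stimulator controls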;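 further: 0% = DMSO wells given calcium and 100% = 1 mM EGTA wells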
rCAG binder: r(CAG) repeat RNA binding; TO-PRO-1 dye displacement fluorescence; inhibition, % at 3 µM; 370,000 compounds, 1.3% hits;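 active means inhibition above the plate cutoff, the mean of all test compounds on that plate plus 3 SD, cut at about 35% in these data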;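 further: 0% = DMSO alone and 100% = 100 µM mitoxantrone as full dye displacement; higher means more dye released from RNA so lower well fluorescence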
ADAM10 inh: inhibits human ADAM10; O14672; recombinant ADAM10, EDANS/DABCYL FRET peptide cleavage, 3 h; inhibition, % at 7 µM; 370,000 compounds, 0.62% hits;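 active means inhibition above a per-campaign cutoff equal to the mean of compounds falling between control-based bounds plus 3 SD, cut at about 20% in these data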;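 further: 0% = DMSO wells while the 100% control is not disclosed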
An asterisk follows results filed as active. In the library only some 4.7% were active in any assay of this set; here they are far more common.

`COc1ccc(CN2CCCCC2C)c(C)c1C` (stereo not drawn) gave ADAM17 inh -6, DSG3 Ab inh 101, KLK7 zymogen act 0, MPTP block -1, rCAG binder -2 and ADAM10 inh -6.
C=CCn1c(C)cc(C(=O)COC(=O)CNC(=O)c2ccccc2)c1C was read as ADAM17 inh -3, DSG3 Ab inh 72*, KLK7 zymogen act 0, MPTP block 0, rCAG binder -7 and ADAM10 inh -1.
Screening CCOC(=O)C(=O)c1csc(NC(=O)COc2ccc(N(C)S(=O)(=O)c3ccc(F)cc3)cc2)n1 returned ADAM17 inh -1, DSG3 Ab inh 73*, KLK7 zymogen act 0, MPTP block 3, rCAG binder 6 and ADAM10 inh -5.
Screening COc1cc(-c2cnc3c(NC(C)=O)cc(-c4cccc(C(=O)NCCO)c4)cn23)cc(OC)c1OC returned ADAM17 inh -4, KLK7 zymogen act 0, MPTP block 0, rCAG binder 6 and ADAM10 inh -14.
CCC(=O)NC(c1ccccc1Cl)c1c(O)ccc2ccccc12 (stereo not drawn) was read as ADAM17 inh -15, DSG3 Ab inh 98, KLK7 zymogen act -1, MPTP block 5, rCAG binder 8 and ADAM10 inh -63.
`O=S1(=O)c2c(cccc2N2CCC[C@@H]2CO)O[C@@H]2CCN1C2` gave ADAM17 inh -4, KLK7 zymogen act 0, rCAG binder 2 and ADAM10 inh -5.
`CCCCOC(=O)CSc1nc(N)c(C#N)c(-c2ccc(OCC)cc2)c1C#N` gave ADAM17 inh -5, DSG3 Ab inh 80*, KLK7 zymogen act 1, MPTP block 0, rCAG binder -3 and ADAM10 inh 3.
O=C(Nc1ccc(Cl)c(Cl)c1)c1ccc(Cn2c(=O)[nH]c3ccsc3c2=O)cc1 was read as ADAM17 inh 5, DSG3 Ab inh 66*, KLK7 zymogen act 0, MPTP block 1, rCAG binder 6 and ADAM10 inh -12.
Screening COc1ccc(C2CC(=O)C=C3c4ccc(OC)cc4CCC32)cc1 (stereo not drawn) returned ADAM17 inh -5, DSG3 Ab inh 84*, KLK7 zymogen act 0, MPTP block -1, rCAG binder 4 and ADAM10 inh -26.
Screening CCc1cccc(CC)c1NC(=O)C1SC(=Nc2ccccc2C)C(c2nc3ccccc3s2)=C1N (stereo not drawn) returned ADAM17 inh 8, DSG3 Ab inh 93, KLK7 zymogen act -1, MPTP block 20, rCAG binder 42* and ADAM10 inh 22*.
`CC1(C(=O)NS(=O)(=O)c2cccs2)CCN1C(=O)CCc1ccc(Cl)cc1Cl` (stereo not drawn) gave ADAM17 inh 0, KLK7 zymogen act 0, MPTP block 0, rCAG binder 22 and ADAM10 inh -4.
COc1ccc(OC)c(NC(=O)c2nc(-c3ccccc3)oc2C)c1 was read as ADAM17 inh -2, DSG3 Ab inh 83*, KLK7 zymogen act 0, MPTP block 0, rCAG binder -1 and ADAM10 inh 1.
For COc1ccc(-c2nnn(CC(=O)NCCc3ccc(OC)c(OC)c3)n2)cc1 the results were ADAM17 inh 0, DSG3 Ab inh 38*, KLK7 zymogen act 0, MPTP block -2, rCAG binder -5 and ADAM10 inh 11.
For CC1(C(=O)NS(=O)(=O)c2ccccc2Cl)CCN1C(=O)C1(c2ccc(Cl)cc2)CCC1 (stereo not drawn) the results were ADAM17 inh 0, KLK7 zymogen act 0, MPTP block 0, rCAG binder 47* and ADAM10 inh -4.
For COc1ccc(CCC[C@@H](CCC(=O)N(c2ccccc2)c2ccccc2)CCc2ccccc2)cc1 the results were ADAM17 inh -7, KLK7 zymogen act -2, rCAG binder 8 and ADAM10 inh -17.
`CC(=O)Nc1ccc2c(c1)C(=O)N(C)[C@H]1CC[C@H](CC(=O)NCc3ccc(F)cc3)O[C@@H]1CO2` gave ADAM17 inh -1, KLK7 zymogen act -1, rCAG binder 1 and ADAM10 inh 6.
`Cc1cc(C)c(C)c(S(=O)(=O)N2CCC(C(=O)Nc3ccccc3N3CCOCC3)CC2)c1C` gave ADAM17 inh -2, DSG3 Ab inh 1.0*, KLK7 zymogen act 0, MPTP block 0, rCAG binder 0 and ADAM10 inh -4.
COc1ccc(CCNC(=O)COc2ccc(-c3ccc(C)cc3)cc2)cc1OC was read as ADAM17 inh -3, DSG3 Ab inh 83*, KLK7 zymogen act 0, MPTP block 1, rCAG binder -4 and ADAM10 inh -6.
Cc1cccc(OCc2nnc(SCC(=O)Nc3ccc(C)c(C)c3)o2)c1 was read as ADAM17 inh -1, DSG3 Ab inh 66*, KLK7 zymogen act 0, MPTP block 4, rCAG binder -3 and ADAM10 inh 7.
COc1ccc(CN=Cc2c(C(=O)O)[nH]c3ccccc23)cc1 was read as ADAM17 inh -8, DSG3 Ab inh 96, KLK7 zymogen act 2, MPTP block -3, rCAG binder 4 and ADAM10 inh -16.
Screening Cc1ccc(-c2nn(Cc3ccccc3)cc2C(=O)N2CCN(c3ccccn3)CC2)cc1 returned ADAM17 inh -10, DSG3 Ab inh 93, KLK7 zymogen act 0, MPTP block -1, rCAG binder 3 and ADAM10 inh -6.
For O=C(NCc1ccccc1)[C@H]1CCCN1C(=O)[C@H]1CCCN1C(=O)c1cccs1 the results were ADAM17 inh -4, KLK7 zymogen act 0, rCAG binder -1 and ADAM10 inh -1.
`Cc1c(Br)c(=O)oc2c(Br)c(O)c(O)cc12` gave ADAM17 inh -125, DSG3 Ab inh 81, KLK7 zymogen act -15, MPTP block 1, rCAG binder 18 and ADAM10 inh -470.
`O=C(O)CCC(=O)Nc1ccc(-n2ccc(C(F)(F)F)n2)cc1` gave ADAM17 inh -2, DSG3 Ab inh 112, KLK7 zymogen act -1, MPTP block 0, rCAG binder -2 and ADAM10 inh -6.
COc1ccc(C(=O)Oc2ccc3c(c2)OCO3)cc1OC was read as ADAM17 inh 1, DSG3 Ab inh 21*, KLK7 zymogen act 0, MPTP block 0, rCAG binder -1 and ADAM10 inh 3.
`COc1cccc(CNC(=S)Nc2ccc3c(c2)c(=O)n(C)n3Cc2ccccc2)c1` gave ADAM17 inh -149, KLK7 zymogen act 1, MPTP block 1, rCAG binder 1 and ADAM10 inh inactive.
CC(=O)NC(c1ccccc1)c1nc(/C=C/c2ccccc2)cs1 (stereo not drawn) was read as ADAM17 inh -1, KLK7 zymogen act 0, MPTP block 0, rCAG binder -1 and ADAM10 inh -4.
Screening CC(C)COc1ccc(C(=O)N2C(=O)c3ccc(N)cc3C2=O)cc1 returned ADAM17 inh -7, DSG3 Ab inh 39*, KLK7 zymogen act -1, MPTP block 4, rCAG binder 9 and ADAM10 inh -10.
